Screens (PubChem)
HT1080-NT tox: kills 2HG-producing HT-1080-NT fibrosarcoma cells. HT-1080-NT fibrosarcoma viability, CellTiter-Glo ATP luminescence, 48 h. Potency, µM (top dose mostly 46.1 µM), without a hit: top-dose activity, negative = less viability, most hits filed as cytotoxic. 1.6% of 360,000 active;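 note: NT is the 2HG producing partner of a matched IDH1 knockdown line; potency is the fitted concentration of half-maximal effect; 0% = DMSO-treated cells and -100% = media-only wells without cells; nearly all actives have a fitted effect of over 55% in size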
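HT-1080-NT fibrosarcoma cells (2HG-overproducing), 750 cells/well in RPMI with 5% FBS, dosed after 2 h and incubated 48 h at 37C. CellTiter-Glo luminescence normalized to DMSO and no-cell wells; concentration-response curves fitted and classed.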
DT40 TDP1 CPT: DT40-hTDP1 cell growth loss with CPT | 12% of 420,000 active | chicken DT40 Tdp1-/-;hTDP1 cells + 20 nM CPT, ATP luminescence, 48 h | Potency, µM (titrated, usually from 46.2 µM), for the others: at the highest dose activity change, negative = growth inhibition, usual class: inhibitors; note: potency is the fitted concentration of half-maximal effect; nearly all actives have a fitted effect of over 55% in size
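Chicken DT40 Tdp1-/- cells complemented with human TDP1, 400 cells/well, exposed to compounds plus 20 nM camptothecin for at least 48 h at 37 C; viability read as ATP content by CellTiter-Glo luminescence.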
HT1080 IDH1KD tx: toxicity to HT-1080 IDH1 knockdown cells (counter line) | AID 686971 | Potency, µM (titrated, usually from 46.1 µM), for inactives: at the top dose activity, negative = toxicity, hits mostly cytotoxic | HT-1080 IDH1 knockdown viability, ATP luminescence, 48 h | 2% of 360,000 active;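 note: potency is the fitted concentration of half-maximal effect; 0% = DMSO wells and -100% = cell-free medium wells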
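In this qHTS, HT-1080 cells depleted of IDH1 are exposed for 48 h at 37 °C to compound titrations. Toxicity is scored from CellTiter-Glo luminescence, with DMSO as full viability and medium alone as none.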
IL1B secr inh: inflammasome signaling inhibition, IL-1 beta readout | THP-1 LPS/ATP IL-1B secretion, AlphaLISA, 16 h; stronger effect = lower value | activity change, % at 57.5 µM | 4.7% of 360,000 active | AID 743279; in the data active = activity change below about -50%; inconclusive = mostly about -30% to -49%
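THP-1 cells pretreated 1 hr with compounds (up to 57.5 uM final), then stimulated with LPS (250 ng/mL final) plus ATP (1.25 mM final); secreted IL-1B measured by AlphaLISA after 16 hr, decreased signal indicating inhibition.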
TDP1 cell noCPT: qHTS for Inhibitors of human tyrosyl-DNA phosphodiesterase 1 (TDP1): qHTS in cells in absence of CPT; DT40 Tdp1-/- hTDP1 cells, no CPT, ATP luminescence, 48 h; Potency, µM (highest dose often 46.2 µM), without a hit: at the top dose activity change, negative = growth inhibition, hits mostly inhibitors; 15% of 420,000 active; AID 686978, 2013; note: potency is the fitted concentration of half-maximal effect; nearly all actives have a fitted effect of over 55% in size
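Luminescent ATP content (CellTiter-Glo) served as the growth readout. Knockout chicken DT40 cells expressing human TDP1 were exposed to compounds without camptothecin for a minimum 48 hr at 37 °C.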
An asterisk follows results filed as active; ? = inconclusive; . = not tested or not shown; ! = not active in a repeat; [ ] = dose if it differs, or a comment. Most compounds without a hit are left out; they make up all but 19% or so of the library. Unless noted, calls come from the whole dose curve; as a rule, active = well fitted curve in the direction sought with a large enough effect; inconclusive = small, poorly fitted or top-dose-only effect, or another doubt; inactive = no such curve, though single readings can be large; an effect the other way counts as inactive or inconclusive. Unless noted, % is set by controls: 0 for no effect and ±100 for the full control effect.

SMILES	HT1080-NT tox	DT40 TDP1 CPT	HT1080 IDH1KD tx	IL1B secr inh	TDP1 cell noCPT
CCOC(=O)c1[nH]c(C)c(C(=O)c2ccc(C)cc2)c1C	1.8µM*	2.3µM*	1.3µM*	3	2.1µM*
Cc1n[nH]c(C)c1CCc1nc2c3ccccc3nc(SCC(=O)Nc3ccc(F)cc3)n2n1	.	18µM*	.	.	29µM*
COc1cc(OC)cc(C(=O)/C=C2\Sc3ccccc3N2C)c1	?	-2%	29%	-26	0%
Cc1ccc(OCCNC(=O)c2cccc(Oc3ccc(C(F)(F)F)cc3[N+](=O)[O-])c2)cc1	-12%	?	-11%	-11	16µM*
O=C(NNC(=O)C(c1ccccc1)c1ccccc1)c1cccs1	8%	-16%	5%	14	-12%
C=C1C(=O)N(C)CCC1C(CC)C(=O)OC (centres undefined)	1%	0%	18%	-28	4%
CN(C)c1ccc(-c2ccnc3c2CC(C)(C(=O)Nc2ccc(Cl)cc2)O3)cc1 (centres undefined)	20%	?	0%	-23	?
COc1cc(CCC(=O)Nc2ccc(C)c(S(=O)(=O)N(C)C)c2)cc(OC)c1OC	-3%	15µM*	?	5	21µM*
CC1=C(C(N)=O)C(c2cccc(OCc3ccccc3)c2)n2nnnc2N1 (centres undefined)	-17%	-10%	-12%	?	-8%
CCOc1ccc(NC(=O)[C@H](Cc2ccccc2)N2Cc3ccccc3C2=O)cc1	.	5%	.	.	-3%
CCN1C(=O)[C@H]2[C@@H](c3ccccc3)N[C@]3(CCCN(Cc4ccccc4)C3=O)[C@H]2C1=O	11%	-8%	13%	-7	-24%
CC(C)CCn1c(SCC(N)=O)nc2c1c(=O)n(C)c(=O)n2C	1%	-2%	-12%	33	-9%
COc1ccccc1NC(=O)c1ccc2c(=O)n3c(nc2c1)CCC3	2%	-10%	7%	-17	?
c1coc(CNc2ncnc3[nH]ncc23)c1	3%	11µM*!	20%	15	?
COc1cc(OC)cc(C(=O)N[C@H](C(=O)NCc2ccco2)C(C)C)c1	-2%	29µM*	-6%	11	15µM*
CC(Nc1cc(N2CCN(S(C)(=O)=O)CC2)ccc1[N+](=O)[O-])c1ccccc1 (centres undefined)	-1%	?	-5%	-52*	16µM*
O=C(NCC(c1ccco1)N1CCc2ccccc21)c1ccc([N+](=O)[O-])cc1 (centres undefined)	-6%	-13%	-20%	-4	-22%
CN(c1ccccc1)S(=O)(=O)c1ccc(NC(=O)c2nc(S(C)(=O)=O)ncc2Cl)cc1	?	0.65µM*	12µM*	-96*	0.58µM*
Cc1cc(C)cc(NC(=O)CN2CCc3ccccc3C2)c1	-1%	-31%	-9%	-21	-25%
CN(CC(=O)Nc1ccc(F)cc1)C(=O)c1ccc(OCc2ccccc2)cc1	-7%	-24%	-16%	5	-10%
NC(=O)CSc1oc(-c2ccco2)nc1S(=O)(=O)c1ccc(Cl)cc1	-2%	4%	1%	-8	3%
CCN1CCN(C(=O)c2cc3cc(F)ccc3[nH]2)CC1	-1%	?	-11%	-3	-29%
CC(=O)Oc1ccc2c(c1)O/C(=C\c1ccncc1)C2=O	3%	?	-9%	?	-23%
CCOC(=O)C1=C[C@@H](C(C)C)N(S(=O)(=O)c2ccc(C)cc2)[C@H]1c1ccc(C(C)C)cc1	3%	?	-18%	4	18µM*
Cc1cc(CSC(=N)N)c(CSC(=N)N)cc1C	-5%	?	1%	-7	23µM*
C#CCOc1c(Cl)cc(/C=N/NC(N)=S)cc1OCC	4%	?	3%	24	10µM*
O=C(/C=C/c1ccccc1Cl)N1CCOCC1	4%	-17%	1%	-7	19%
COc1ccccc1N1C(=O)C2C(c3ccccc3F)NN(C(=O)c3ccc(C)cc3)C2C1=O (centres undefined)	22%	-19%	-1%	-24	-1%
CC(=O)Cn1cnc2c(sc3nc(C)cc(C)c32)c1=O	?	2%	3%	-64*	?
O=C(Nc1cccc(Cl)c1)C1=Cc2cc(Cl)ccc2OC1	?	?	?	-6	?
